LMNA splice mod – modulators of lamin A splicing | HeLa LMNA splicing GFP/RFP minigene ratio, 48 h | Potency, µM (series often up to 46.1 µM), without a hit: at the highest dose ratio change, negative = inhibition, usual class: inhibitors | 200,000 tested, 0.01% active | AID 1487; active = well fitted inhibition curve with a large enough effect in the signal ratio, with a control signal flat, not every such curve was filed as active; inconclusive = small, poorly fitted or top-dose-only effect, or effect the other way, or a change in a side signal; the % refers to the signal ratio; note: potency is the fitted concentration of half-maximal effect
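Read-out is the ratio of GFP to DsRed2 object intensity, acquired by 488 nm laser-scanning cytometry on HeLa lamin A-EGFP minigene reporter cells. Compound incubation 48 hrs at 37 °C in Opti-MEM with 2% FBS; DMSO 0.5% final.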
HPGD inh – blocks human HPGD enzyme activity; purified HPGD, NADH fluorescence kinetic, PGE2 substrate; 150,000 tested, 4.3% active; Potency, µM, without a hit: at the top dose activity change, negative = inhibition, usual class: inhibitors; P15428; note: potency is the fitted concentration of half-maximal effect
Target sequence (P15428 whole entry, looked up): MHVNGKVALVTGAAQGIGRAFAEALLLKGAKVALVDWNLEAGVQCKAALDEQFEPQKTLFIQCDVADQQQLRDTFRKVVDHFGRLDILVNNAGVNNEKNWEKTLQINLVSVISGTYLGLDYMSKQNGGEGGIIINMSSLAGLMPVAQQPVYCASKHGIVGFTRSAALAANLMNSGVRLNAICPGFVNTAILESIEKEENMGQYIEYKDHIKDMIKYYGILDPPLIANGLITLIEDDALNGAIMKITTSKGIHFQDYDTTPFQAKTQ
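NADH formation kinetics: reaction with 30 uM PGE2 and 1 mM NAD+ (final), 20 nM enzyme, Tris-HCl pH 8 with Tween 20, after 15 min compound preincubation at room temperature. Fluorescence change, last versus first of five reads.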
ALOX12 inhib – blocks human 12-lipoxygenase activity | 150,000 tested, 0.12% active | purified 12-hLO, xylenol orange hydroperoxide absorbance | Potency, µM (titrated, usually from 57.1 µM), without a hit: top-dose activity change, negative = inhibition, hits mostly inhibitors | P18054; active = well fitted inhibition curve with a large enough effect; inconclusive = small, poorly fitted or top-dose-only effect; note: potency is the fitted concentration of half-maximal effect; nearly all actives have a fitted effect of over 55% in size
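150 nM 12hLO, 25 mM Hepes pH 7.0 + 0.01% Triton X-100; cpd preinc 15 min RT; 40 uM arachidonic acid, 30 min RT; Fe-XO 30 min; A573/A405 ratio as read-out.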
PNC inhibitor – perinucleolar compartment assembly inhibition; PC3M PTB-GFP, PNC prevalence imaging, 16 h; active compounds read low; activity change (PNC), negative = inhibition, % at 10 µM; 140,000 tested, 3.1% active; AID 2417;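 active = readout at or below -70, meaning at least 70% loss of cells showing the perinucleolar compartment, a nuclear body marking cancer cells; inconclusive = readout between -30 and a set limit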;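 note: plate controls were DMSO wells for no effect and camptothecin positive control wells for full effect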
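PC3M cells stably expressing PTB-GFP, 750–1000 cells/well, treated 16 h at 37 °C with compound (23 nl of library stock), in duplicate. After paraformaldehyde fixation and Hoechst stain, imaged at 20x; PNC prevalence scored by image analysis.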
ALDH1A1 inh – blocks purified human ALDH1A1 activity. 220,000 tested, 7.3% active. Purified ALDH1A1, NADH fluorescence, propionaldehyde substrate. AID 1030. Potency, µM (top dose mostly 75.3 µM), for inactives: top-dose activity, negative = inhibition, hits mostly inhibitors;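 note: potency is the fitted concentration of half-maximal effect; plate controls were no enzyme wells and a reference inhibitor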
Target sequence (P00352 whole entry, looked up): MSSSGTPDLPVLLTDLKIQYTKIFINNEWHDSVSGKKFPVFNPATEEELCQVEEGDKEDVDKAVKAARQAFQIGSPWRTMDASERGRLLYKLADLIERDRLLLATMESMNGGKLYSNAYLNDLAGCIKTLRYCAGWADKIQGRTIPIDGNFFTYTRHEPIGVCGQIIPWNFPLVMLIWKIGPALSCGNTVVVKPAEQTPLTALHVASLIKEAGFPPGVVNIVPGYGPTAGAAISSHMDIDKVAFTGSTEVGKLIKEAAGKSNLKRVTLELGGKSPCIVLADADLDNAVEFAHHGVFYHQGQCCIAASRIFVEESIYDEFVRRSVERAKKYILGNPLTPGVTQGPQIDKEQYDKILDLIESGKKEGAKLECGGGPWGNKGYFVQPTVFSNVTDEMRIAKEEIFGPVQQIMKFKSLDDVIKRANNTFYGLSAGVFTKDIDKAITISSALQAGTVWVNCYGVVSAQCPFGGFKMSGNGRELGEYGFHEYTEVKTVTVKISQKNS
Numbers without * were called inactive; i = inactive; ? = inconclusive; · = no result given; [ ] = another dose, or the depositor's remark. An excerpt weighted towards active compounds, which were near 10% of everything screened. Unless noted, calls come from the whole dose curve; as a rule, active = well fitted inhibition curve with a large enough effect (not every such curve was filed as active); inconclusive = small, poorly fitted or top-dose-only effect, or another doubt; inactive = no such curve, though single readings can be large or run the other way. Unless noted, % is set by controls: 0 for no effect and ±100 for the full control effect.

SMILES	LMNA splice mod	HPGD inh	ALOX12 inhib	PNC inhibitor	ALDH1A1 inh
CC(C)Cc1ccc(CC(=O)O)cc1	20.2%	·	·	·	·
S=C(NC1CCCCC1)N1CCN(c2ncccn2)CC1	?	·	·	·	-14.9%
FC(F)(F)c1cccc(NC(=S)Nc2cccc(NC(=S)Nc3cccc(C(F)(F)F)c3)n2)c1	·	·	·	·	25.1µM*
O=[N+]([O-])c1ccc2ccn(C3OCC(O)C(O)C3O)c2c1 (stereo unspecified)	-12.5%[46 µM]	·	·	·	0.1%
O=S(=O)(Nc1ccc(S(=O)(=O)Nc2nccs2)cc1)c1ccc2c(c1)OCCO2	?	-19.9%	2.3%	1.6	12.6µM*
Cc1oc(-c2ccccc2F)nc1CS(=O)CC(=O)NCc1ccc2c(c1)OCO2 (stereo unspecified)	4.6%	?	-4.4%	32.4	31.6µM*
CN1CCN(Cc2nc3ccccc3c(=O)n2Cc2nc(-c3ccc([N+](=O)[O-])cc3)cs2)CC1	-12.7%	·	3.8%	?	12.6µM*
CCOC(=O)CCCCC(=O)c1[nH]c(=O)[nH]c1CSc1nnc2c3cc(Br)ccc3n(C)c2n1	-1.3%[46 µM]	·	·	·	0.631µM*
c1coc(-c2nnc(SCc3cn4ccccc4n3)o2)c1	-2.9%	-12.3%	5.7%	-13.0	4.8%
Cc1[nH][nH]c(=O)c1[C@@H](c1ccccc1[N+](=O)[O-])C(C#N)C#N	·	·	·	·	25.1µM*
CC(C(=O)OCC(=O)Nc1cccc(S(=O)(=O)N2CCOCC2)c1)N1C(=O)c2ccccc2C1=O (stereo unspecified)	?	·	·	·	25.1µM*
CCC1(C(=O)OC)NC(c2ccco2)C2C(=O)N(c3ccccc3)C(=O)C21 (stereo unspecified)	15.2%	-5.2%	-10.7%	14.9	?
O=C(NCc1ccco1)C1(S(=O)(=O)c2ccc(Cl)cc2)CC1	-21.0%	-13.5%	1.8%	?	17.8µM*
CC(NC1CCCCC1)C(=O)NN=C(c1ccccc1)c1ccccc1 (stereo unspecified)	·	·	·	·	3.55µM*
COc1cc(OC)cc(-c2nnc(Sc3ccc(C=O)cc3[N+](=O)[O-])o2)c1	?	14.1µM*	-4.3%	-27.0	2µM*
COCC(=O)N1CCC[C@@]2(CCN(c3ccncc3)C2)C1	·	-2.7%	1.2%	·	8.5%
Cn1c(=O)c2c(nc(N3CCOCC3)n2CC(=O)c2ccccc2)n(C)c1=O	?	-13.6%	0.2%	?	-1.3%
CC1CN(C(=S)SCCN2Cc3ccccc3C2=O)CC(C)O1 (stereo unspecified)	2.8%	-17.2%	3.2%	45.9	-2.5%
O=C1/C(=C\c2ccco2)SC(=S)N1c1ccc(O)cc1	?	-12.2%	?	39.0	?
Cc1cccc(CNC(=O)c2cnc3sc(N4CCOCC4)nn3c2=O)c1	7.0%[46 µM]	·	·	·	·
O=S(=O)(Cc1ccccc1)NCC1CCCN(Cc2cccc3nonc23)C1 (stereo unspecified)	?	·	·	·	10µM*
C=CCn1c(-c2cccc(Cl)c2)n[nH]c1=S	3.2%	?	-8.6%	?	11.2µM*
COC(=O)c1c(NC(=O)CSc2nnnn2-c2ccccc2)sc2c1CCC(C(C)(C)C)C2 (stereo unspecified)	8.1%	-16.6%	-3.0%	37.6	12.6µM*
CCOC(=O)c1ccc(NC(=O)C2CCCN(c3ncnc4onc(-c5ccc(F)cc5)c34)C2)cc1 (stereo unspecified)	-1.0%[46 µM]	·	·	·	·
Cc1ccc(-n2cccc2/C=C2\C(=N)N3N=C(C(C)C)SC3=NC2=O)cc1	17.4%[9.22 µM]	·	·	·	15.8µM*
SMILES	LMNA splice mod	HPGD inh	ALOX12 inhib	PNC inhibitor	ALDH1A1 inh
COc1ccc(NC(=O)CN(C)S(=O)(=O)c2ccc(C(=O)N3CCOCC3)s2)cc1	3.7%[46 µM]	·	·	·	·
Cc1cc(-c2cc(C)c(O)c(C(C)(C)C)c2)cc(C(C)(C)C)c1O	·	-6.5%	-17.2%[11.4 µM]	·	9.5%[13.5 µM]
COc1cc(NS(=O)(=O)c2cccc3nsnc23)cc(OC)c1	-9.8%	-3.4%	-6.3%	-82.0*	6.7%
CCOCCCNC(=O)c1cnc2sc(N3CCCCCC3)nn2c1=O	-5.5%[46 µM]	·	·	·	·
O=C(c1noc2c1CCc1ccccc1-2)N1CCCc2ccccc21	?	-27.4%	-6.8%	26.9	12.6µM*
Cc1ccc(N2C(=O)c3ccccc3C2Nc2ccc(S(=O)(=O)N3CCCCC3)cc2)nc1 (stereo unspecified)	-0.1%	-2.3%	-0.6%	-19.0	14.1µM*
CC1Cn2cc(C(=O)Nc3ccccc3C(F)(F)F)c(=O)c3c(Cl)ccc(c32)O1 (stereo unspecified)	-1.0%[46 µM]	·	·	·	·
CCn1c(N2CCN(CC(=O)c3c[nH]c4ccccc34)CC2)nc2c1c(=O)[nH]c(=O)n2C	?	-12.0%	-0.6%	10.1	22.4µM*
CN1CCN(c2ncc3nc(-c4cc(F)cc(F)c4)c(=O)n(-c4ccccc4)c3n2)CC1	·	i	-17.1%	·	?
Cc1ccc(NC(=O)C(=O)NCC(c2ccc3c(c2)OCO3)N2CCOCC2)cc1C (stereo unspecified)	1.2%[46 µM]	·	·	·	·
O=C(COC(=O)C12CC3CC(CC(C3)C1)C2)Nc1ncc(Cl)cc1Cl	-1.3%	-9.9%	-1.9%	-88.4*	?
O=C(O)C1C2C=CC(C2)C1C(=O)Nc1ccc(C(=O)N2CCCCC2)c(Cl)c1 (stereo unspecified)	-2.7%	0.447µM*	-1.5%	11.7	-6.0%
Cc1noc(NS(=O)(=O)c2ccc(NC(=O)CSc3ncccn3)cc2)c1C	-6.1%	-6.4%	-2.5%	?	20µM*
Cn1c(=O)c2c(nc(Br)n2CC(=O)C23CC4CC(CC(C4)C2)C3)n(C)c1=O	?	-16.5%	1.7%	?	11.2µM*
CN(C)C(=O)c1ccc(-c2nc(NCc3cccs3)c3ccccc3n2)cc1	-5.3%	15.8µM*	2.9%	·	1.1%
COc1cccc(/C=C/C(=O)OCC(=O)c2cc(C)n(CC3CCCO3)c2C)c1OC (stereo unspecified)	?	·	2.2%	-1.3	?
CCc1ccc(NC(=O)c2cnc3sc(N4CCCC4)nn3c2=O)cc1	12.3%[46 µM]	·	·	·	·
CCOC(=O)c1c(C)[nH]c(C)c1S(=O)(=O)N1CCCC(C(=O)N2CCN(c3ccccc3F)CC2)C1 (stereo unspecified)	0.9%[46 µM]	·	·	·	·
Cn1c(NC(=O)/C=C/c2ccco2)cc(=O)n(C)c1=O	-6.5%	-6.8%	-8.1%	-121.5*	?
O=C(CCn1c(=S)[nH]c2ccccc2c1=O)NCC1CCCO1 (stereo unspecified)	13.1%	28.2µM*	7.4%	35.8	?
CCOC(=O)N1CCC(N2C(=O)c3ccccc3C2Nc2ccc(S(=O)(=O)N3CCCCC3)cc2)CC1 (stereo unspecified)	?	·	·	·	25.1µM*
CSc1nc2ccc(NS(=O)(=O)c3cccc(Cl)c3Cl)cc2s1	?	15.8µM*	-4.2%	-29.8	?
Cc1cc(O)c(Oc2cc(C)cc(O)c2O)c(O)c1	·	·	·	·	8.91µM*
O=C(Nc1ccc2oc(=O)ccc2c1)c1ccc(-c2ccc(Cl)cc2)o1	-8.2%	·	2.7%	8.1	8.91µM*
Clc1cccc(CNCCCSc2nnnn2-c2ccccc2)c1	-5.5%[46 µM]	·	·	·	·
CN(Cc1cccs1)CC(O)COCc1ccco1 (stereo unspecified)	-9.0%	2.7%	-2.6%	-3.7	-7.4%
Clc1ccc(-c2nnc3n2CCCCC3)cc1	8.0%	15.8µM*	4.1%	?	-0.8%

Bioassay records (PubChem BioAssay)
